# Assay outcomes from PubChem BioAssay.
# Only some compounds are listed: those with a hit (about 4.1% of all), similar ones and a draw of the others.
# CHT allo act – human CHT allosteric activation | CHT-expressing cells, membrane potential dye, choline EC20; stronger effect = higher value; LV-AA mutant CHT in HEK293 cells | 0.49% of 310,000 active | Q9GZV3 | B-score at 10 µM | AID 488977;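 active = initial fluorescence not abnormally high and integrated response B-score, plate-corrected, over 3 SD above library mean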
# SUMO Mot1 rescue – blocks SUMOylation pathway, rescuing yeast Mot1-301 growth | S. cerevisiae Mot1-301 growth rescue, ATP luminescence, 38.5C; percent above DMSO median, 100 means doubled | growth rescue, % at 18.8 µM | 1% of 320,000 active | AID 2716;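 active = every valid replicate shows activation above 250% relative to neutral control wells; inactive = the rest, any valid replicate at or below 250%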;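 note: OY570 slx delta 5 strain wells were the positive control but not used for scaling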
# MEKK2mut PB1 HTS – signal of MEK5 binding to mutant human MEKK2 PB1 domain | bead flow cytometry, Alexa488-MEK5 binding to MEKK2 mutant | percent response, % at 10 µM | 0.35% of 290,000 active | AID 1530; in the data active = percent response above about 24%, passing the limit was not always enough
# CHT inh – inhibits the human high affinity choline transporter; Q9GZV3; AID 488975; 0.86% of 310,000 active; B-score at 10 µM; CHT-expressing cells, membrane potential dye, choline response; stronger effect = lower value;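 active = B-score over 3 SD under the library average, and starting fluorescence ratio not unusually high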;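 note: choline stimulus applied at its EC90 after an EC20 pre-addition; B-score computed on integrated fluorescence ratio after choline addition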
# MEKK2wt PB1 HTS – raises or lowers MEK5 binding to wildtype human MEKK2 PB1 domain | bead flow cytometry, Alexa488-MEK5 binding to MEKK2 WT; actives lie on both sides | binding response (% of control), % at 10 µM | 1.1% of 290,000 active; in the data active = binding response below about 67% or above about 130%
# MEKK3 PB1 HTS – modulators (inhibitors or enhancers) of MEK5 binding to human MEKK3 PB1 domain | Q99759 | bead-based flow cytometry, Alexa488-MEK5 binding to MEKK3; actives lie on both sides; 0 = blocked by unlabeled MEK5, 100 = vehicle | binding response (% of control), % at 10 µM | 1.4% of 290,000 active | AID 1529;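 active = binding response more than 3 SD above or below the average of its plate-row segment, actives on both sides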;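 note: Alexa488 bead fluorescence after subtracting the streptavidin-only scavenger bead signal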
# Target sequence (Q99759 whole entry, looked up, the tested form may be a part): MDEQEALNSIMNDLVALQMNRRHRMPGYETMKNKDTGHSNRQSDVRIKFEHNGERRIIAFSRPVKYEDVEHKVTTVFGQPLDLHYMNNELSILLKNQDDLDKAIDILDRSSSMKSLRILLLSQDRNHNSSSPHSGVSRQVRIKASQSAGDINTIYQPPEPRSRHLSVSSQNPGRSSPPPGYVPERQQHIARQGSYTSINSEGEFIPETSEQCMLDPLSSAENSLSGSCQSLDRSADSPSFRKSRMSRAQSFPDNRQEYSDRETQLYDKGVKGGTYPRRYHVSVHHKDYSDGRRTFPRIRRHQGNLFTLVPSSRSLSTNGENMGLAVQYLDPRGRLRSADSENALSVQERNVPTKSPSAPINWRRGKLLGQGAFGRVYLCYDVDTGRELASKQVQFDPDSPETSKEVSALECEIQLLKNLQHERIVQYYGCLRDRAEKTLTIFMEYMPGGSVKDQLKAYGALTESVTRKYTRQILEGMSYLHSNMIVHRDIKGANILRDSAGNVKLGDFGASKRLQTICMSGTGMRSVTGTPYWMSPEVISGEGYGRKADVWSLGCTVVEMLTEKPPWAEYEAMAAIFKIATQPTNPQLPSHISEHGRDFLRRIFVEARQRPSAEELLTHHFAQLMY
# CHT block conf – human CHT inhibition, confirmatory screen; shares compounds with CHT inh; CHT-expressing cells, choline membrane potential dye; LV-to-AA substituted CHT, HEK293 cells; CHT activity remaining % of control (stronger effect = lower value), % at 10 µM; 70% of 2,400 active; AID 493221;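 active = choline transporter activity left, mean of duplicates at 10 µM, below buffer-only control mean minus 3 SD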;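 note: depolarization triggered by choline at its EC90 following an EC20 pre-addition; 0% = hemicholinium-3 full block and 100% = buffer-only control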
# HEK293 CHT ctr – counter-screen for CHT inhibitors: effect in parental HEK293 cells | shares compounds with CHT inh | membrane potential dye, choline response; active = decrease or increase beyond buffer ±3SD | membrane potential ratio readout (active if shifted either direction beyond buffer ±3SD; no single direction) at 10 µM | 4% of 2,400 active;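 note: parental cells lack the transporter so any hit is non-specific; ratio is peak minus trough fluorescence over baseline after EC90 choline challenge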
# The depositor's hits bear a star; i = inactive; nt = not tested or not shown.
SMILES,CHT allo act,SUMO Mot1 rescue,MEKK2mut PB1 HTS,CHT inh,MEKK2wt PB1 HTS,MEKK3 PB1 HTS,CHT block conf,HEK293 CHT ctr
Cc1oc2ccc(OCc3ccc(Cl)cc3)cc2c1C(=O)O,i,-5.4,-2.0,-5.12*,98.0,100.0,i,i
CC(C)C12CN3CC(C(C)C)(CN(C1)C3c1ccc([N+](=O)[O-])o1)C2=O (configuration not stated),i,3.1,-3.0,i,95.0,98.0,nt,nt
NC(=O)CCCn1c(C(=O)c2cc(Cl)c(N)c(Cl)c2)c2ccc(C(F)(F)F)cc2[n+]1[O-],i,-7.8,nt,-10.1*,nt,nt,-1.6%*,i
CCCCCn1c(=O)[nH]c2cc(C(=O)NCCN3CCC(C)CC3)ccc2c1=O,i,-5.0,3.0,-6.13*,112.0,103.0,i,i
CN(/N=C/c1cc(Cl)cc(Cl)c1O)C(=S)NC(C)(C)C,i,138.2,-21.0,-5.44*,81.0,84.0,67.7%*,i
O=c1c(-c2n[nH]c(=S)o2)cccn1Cc1ccccc1,i,-8.1,0.0,i,100.0,107.0,nt,nt
Fc1ccc(CN2CCN(c3ncnc4scc(-c5ccc(F)cc5)c34)CC2)cc1,i,-3.0,-1.0,i,100.0,101.0,nt,nt
Cc1nn(CCC#N)c2nc(-c3ccccc3)cc(C(F)(F)F)c12,i,-9.3,2.0,i,93.0,103.0,nt,nt
CCCN(CCC)c1nc(N(CCC)CCC)[nH]c(=O)n1,i,325.2,4.0,-5.09*,98.0,102.0,64.1%*,i
Cc1ccc(C(=O)N2CCN(S(=O)(=O)N3CCCCCC3)CC2)cc1,i,-5.0,-3.0,i,97.0,100.0,nt,nt
CN(C)CCN(C(=O)c1ccc2ccccc2c1)c1nc2ccc(F)cc2s1,i,11.6,9.0,i,115.0,105.0,nt,nt
O=C(NN1C(=O)/C(=C/c2cccs2)SC1=S)c1ccncc1,i,-6.9,-11.0,-10.1*,97.0,91.0,7.4%*,i
O=S(=O)(C(=CNc1ccccc1)S(=O)(=O)c1ccccc1)c1ccccc1,i,-0.1,7.0,i,104.0,98.0,nt,nt
CCc1c(C)nc2ncnn2c1NCCc1ccc(Cl)cc1,i,-6.2,-7.0,-5.19*,91.0,101.0,63.0%*,i
Cc1ccc(N2CC(C(=O)Nc3ccc(S(=O)(=O)Nc4ncccn4)cc3)CC2=O)cc1C (configuration not stated),i,-21.9,-4.0,i,101.0,102.0,nt,nt
Cc1ccnc(NS(=O)(=O)c2ccc(NC(=O)c3ccc(Cl)cc3[N+](=O)[O-])cc2)n1,i,4.1,7.0,-5.46*,107.0,100.0,51.2%*,i
CC(C)Sc1cc(Cl)nc(NC(=O)Nc2ccccc2)n1,i,-10.8,-1.0,i,99.0,102.0,nt,nt
Cc1ccc(C(=O)OC(C)C(=O)NC2CCCCC2C)cc1S(=O)(=O)N1CCCCC1 (configuration not stated),i,267.8,-1.0,-7.86*,98.0,101.0,i,i
CC(C)(C)c1ccc(C(=O)Nc2ccc(Oc3cccnc3)nc2)cc1,i,-1.6,2.0,-5.24*,103.0,107.0,i,i
CCS(=O)(=O)C1=NSC2=NC(=O)/C(=C\c3ccc(OS(=O)(=O)c4ccccc4)c(OC)c3)C(=N)N21,i,2.8,0.0,-5.26*,100.0,103.0,47.5%*,i
O=C(Cn1c(=O)n(CCCCC(=O)NC2CCCC2)c(=O)c2ccccc21)NCCC1=CCCCC1,i,11.5,2.0,-6.95*,97.0,98.0,i,i
Cc1[nH]c2ccccc2c1SCC(=O)O,i,-12.6,-2.0,i,96.0,87.0,nt,nt
O=c1oc2ccccc2c(Cl)c1CN1CCCCC1,i,49.3,2.0,-6.86*,105.0,105.0,31.0%*,i
CCc1cccc(NC(=O)Cc2ccc(OC)c(OC)c2)c1,i,-1.6,1.0,i,106.0,118.0,nt,nt
